Test results: the supplement of paper PMC10849652
Of roughly 7,900 targets only a part is listed; those with a hit were picked by preference. About 0.6% of all pairs of compound and target were hits. Values without a mark were called inactive.

Key:
Experiment in all cases: log2 fold change, soluble protein after heating vs DMSO (PISA); higher = thermal stabilisation; K562 cells, 10 uM, 30 min; active = over 0.2 and 3.5 SD of the protein, either way, in both replicates (recomputed)
[1] = compound: NC(=O)Nc1cc(-c2cccc(F)c2)sc1C(=O)N[C@H]1CCCNC1
In short: (§1)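 Soluble protein was defined as the supernatant after 21,000xg for 90 min. It came from K562 cells at 2×10^6 cells/mL given 10 μM compound for 30 min, heated in aliquots for 3 min across 48°C-58°C, pooled, and extracted in PBS with 0.5% NP-40 at 4°C, and was quantified by TMTpro 16plex LC-MS/MS with equalised channel sums. Thermal stability against control samples, from duplicates, is reported as log2 fold change.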

[2] = compound: NC(=O)c1cnc(N[C@@H]2CCCC[C@@H]2N)nc1Nc1cccc(-n2nccn2)c1
In short: as §1

[3] = compound: NC1(c2ccc(-c3nc4ccn5c(=O)[nH]nc5c4cc3-c3ccccc3)cc2)CCC1
In short: as §1

[4] = compound: NCC(=O)Nc1ccc(-n2nc(C(F)(F)F)cc2-c2ccc3c(ccc4ccccc43)c2)cc1
In short: as §1

entinostat = compound: Nc1ccccc1NC(=O)c1ccc(CNC(=O)OCc2cccnc2)cc1 [entinostat]
In short: as §1

vorinostat = compound: O=C(CCCCCCC(=O)Nc1ccccc1)NO [vorinostat]
In short: as §1

citarinostat = compound: O=C(CCCCCCNC(=O)c1cnc(N(c2ccccc2)c2ccccc2Cl)nc1)NO [citarinostat]
In short: as §1

silmitasertib = compound: O=C(O)c1ccc2c(c1)nc(Nc1cccc(Cl)c1)c1ccncc12 [silmitasertib]
In short: as §1

[5] = compound: O=C1NC(=O)C(c2cnc3ccccn23)=C1c1cn2c3c(cc(F)cc13)CN(C(=O)N1CCCCC1)CC2
In short: as §1

[6] = compound: c1cc(OCCN2CCCCC2)cc(-c2n[nH]c3ccc(-c4nnc[nH]4)cc23)c1
In short: as §1

Sequence of UniProt Q15126 (Q15126 whole entry, looked up): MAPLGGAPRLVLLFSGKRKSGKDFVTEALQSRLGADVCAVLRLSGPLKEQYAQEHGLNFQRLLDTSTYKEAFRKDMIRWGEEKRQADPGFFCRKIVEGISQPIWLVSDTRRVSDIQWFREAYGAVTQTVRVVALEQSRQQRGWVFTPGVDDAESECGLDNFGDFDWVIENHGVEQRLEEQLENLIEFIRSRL
Sequence of UniProt P40425 (P40425 whole entry, looked up): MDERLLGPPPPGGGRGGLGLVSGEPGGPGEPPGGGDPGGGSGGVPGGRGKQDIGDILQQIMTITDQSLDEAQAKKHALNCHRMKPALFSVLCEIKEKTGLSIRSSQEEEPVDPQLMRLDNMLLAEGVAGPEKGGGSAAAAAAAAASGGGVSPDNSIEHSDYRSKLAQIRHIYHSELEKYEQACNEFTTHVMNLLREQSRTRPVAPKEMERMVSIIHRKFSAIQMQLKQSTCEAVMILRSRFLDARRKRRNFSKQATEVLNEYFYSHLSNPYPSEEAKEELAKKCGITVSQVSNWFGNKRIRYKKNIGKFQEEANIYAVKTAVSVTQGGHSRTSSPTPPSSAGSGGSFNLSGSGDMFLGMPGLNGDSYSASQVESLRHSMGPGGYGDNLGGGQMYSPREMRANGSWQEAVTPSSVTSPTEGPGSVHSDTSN
Sequence of UniProt Q16401 (Q16401 whole entry, looked up): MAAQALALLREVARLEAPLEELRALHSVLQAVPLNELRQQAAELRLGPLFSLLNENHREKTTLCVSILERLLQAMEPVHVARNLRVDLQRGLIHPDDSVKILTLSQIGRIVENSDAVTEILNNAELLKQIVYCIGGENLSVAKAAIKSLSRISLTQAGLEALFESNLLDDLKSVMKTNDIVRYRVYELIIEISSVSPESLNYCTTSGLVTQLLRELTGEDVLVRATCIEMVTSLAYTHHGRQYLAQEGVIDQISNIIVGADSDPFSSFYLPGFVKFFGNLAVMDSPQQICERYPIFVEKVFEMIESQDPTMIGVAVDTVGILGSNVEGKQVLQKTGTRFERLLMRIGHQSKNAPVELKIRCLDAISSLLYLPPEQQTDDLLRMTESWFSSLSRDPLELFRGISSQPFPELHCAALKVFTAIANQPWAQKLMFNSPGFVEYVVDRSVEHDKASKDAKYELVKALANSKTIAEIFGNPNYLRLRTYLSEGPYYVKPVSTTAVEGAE
Sequence of UniProt P15735 (P15735 whole entry, looked up): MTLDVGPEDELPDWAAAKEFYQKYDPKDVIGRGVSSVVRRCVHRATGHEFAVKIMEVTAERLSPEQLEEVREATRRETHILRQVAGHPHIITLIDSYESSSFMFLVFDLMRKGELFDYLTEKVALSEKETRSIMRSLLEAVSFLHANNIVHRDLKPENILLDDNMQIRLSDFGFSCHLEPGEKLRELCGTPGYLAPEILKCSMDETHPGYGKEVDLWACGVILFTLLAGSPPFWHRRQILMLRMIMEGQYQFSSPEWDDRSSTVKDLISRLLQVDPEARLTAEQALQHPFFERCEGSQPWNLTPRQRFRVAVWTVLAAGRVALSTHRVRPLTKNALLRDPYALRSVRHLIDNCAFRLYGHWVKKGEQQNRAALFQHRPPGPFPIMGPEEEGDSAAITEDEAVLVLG
Sequence of UniProt Q96AD5 (Q96AD5 whole entry, looked up): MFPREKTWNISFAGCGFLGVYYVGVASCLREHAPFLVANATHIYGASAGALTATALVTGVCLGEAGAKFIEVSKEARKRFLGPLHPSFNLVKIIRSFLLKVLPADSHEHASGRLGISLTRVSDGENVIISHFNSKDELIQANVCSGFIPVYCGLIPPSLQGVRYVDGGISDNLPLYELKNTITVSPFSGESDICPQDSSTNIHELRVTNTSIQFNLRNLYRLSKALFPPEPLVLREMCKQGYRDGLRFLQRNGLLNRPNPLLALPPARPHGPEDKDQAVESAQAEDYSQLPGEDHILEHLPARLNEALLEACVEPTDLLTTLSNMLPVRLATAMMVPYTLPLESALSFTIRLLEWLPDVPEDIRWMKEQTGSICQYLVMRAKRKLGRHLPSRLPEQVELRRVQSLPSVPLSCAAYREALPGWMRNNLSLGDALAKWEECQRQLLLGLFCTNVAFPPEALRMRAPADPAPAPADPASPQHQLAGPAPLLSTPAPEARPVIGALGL
Sequence of UniProt Q12974 (Q12974 whole entry, looked up): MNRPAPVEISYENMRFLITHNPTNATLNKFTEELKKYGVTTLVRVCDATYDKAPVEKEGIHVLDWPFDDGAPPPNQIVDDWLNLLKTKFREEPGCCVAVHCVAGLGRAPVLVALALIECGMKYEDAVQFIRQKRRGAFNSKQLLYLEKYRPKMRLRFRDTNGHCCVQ
Sequence of UniProt O75340 (O75340 whole entry, looked up): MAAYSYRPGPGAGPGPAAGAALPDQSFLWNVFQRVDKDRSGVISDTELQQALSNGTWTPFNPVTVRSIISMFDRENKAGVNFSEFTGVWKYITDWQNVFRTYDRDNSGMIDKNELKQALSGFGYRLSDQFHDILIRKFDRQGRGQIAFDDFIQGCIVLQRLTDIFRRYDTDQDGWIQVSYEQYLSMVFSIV
Sequence of UniProt Q9NTI5 (Q9NTI5 whole entry, looked up): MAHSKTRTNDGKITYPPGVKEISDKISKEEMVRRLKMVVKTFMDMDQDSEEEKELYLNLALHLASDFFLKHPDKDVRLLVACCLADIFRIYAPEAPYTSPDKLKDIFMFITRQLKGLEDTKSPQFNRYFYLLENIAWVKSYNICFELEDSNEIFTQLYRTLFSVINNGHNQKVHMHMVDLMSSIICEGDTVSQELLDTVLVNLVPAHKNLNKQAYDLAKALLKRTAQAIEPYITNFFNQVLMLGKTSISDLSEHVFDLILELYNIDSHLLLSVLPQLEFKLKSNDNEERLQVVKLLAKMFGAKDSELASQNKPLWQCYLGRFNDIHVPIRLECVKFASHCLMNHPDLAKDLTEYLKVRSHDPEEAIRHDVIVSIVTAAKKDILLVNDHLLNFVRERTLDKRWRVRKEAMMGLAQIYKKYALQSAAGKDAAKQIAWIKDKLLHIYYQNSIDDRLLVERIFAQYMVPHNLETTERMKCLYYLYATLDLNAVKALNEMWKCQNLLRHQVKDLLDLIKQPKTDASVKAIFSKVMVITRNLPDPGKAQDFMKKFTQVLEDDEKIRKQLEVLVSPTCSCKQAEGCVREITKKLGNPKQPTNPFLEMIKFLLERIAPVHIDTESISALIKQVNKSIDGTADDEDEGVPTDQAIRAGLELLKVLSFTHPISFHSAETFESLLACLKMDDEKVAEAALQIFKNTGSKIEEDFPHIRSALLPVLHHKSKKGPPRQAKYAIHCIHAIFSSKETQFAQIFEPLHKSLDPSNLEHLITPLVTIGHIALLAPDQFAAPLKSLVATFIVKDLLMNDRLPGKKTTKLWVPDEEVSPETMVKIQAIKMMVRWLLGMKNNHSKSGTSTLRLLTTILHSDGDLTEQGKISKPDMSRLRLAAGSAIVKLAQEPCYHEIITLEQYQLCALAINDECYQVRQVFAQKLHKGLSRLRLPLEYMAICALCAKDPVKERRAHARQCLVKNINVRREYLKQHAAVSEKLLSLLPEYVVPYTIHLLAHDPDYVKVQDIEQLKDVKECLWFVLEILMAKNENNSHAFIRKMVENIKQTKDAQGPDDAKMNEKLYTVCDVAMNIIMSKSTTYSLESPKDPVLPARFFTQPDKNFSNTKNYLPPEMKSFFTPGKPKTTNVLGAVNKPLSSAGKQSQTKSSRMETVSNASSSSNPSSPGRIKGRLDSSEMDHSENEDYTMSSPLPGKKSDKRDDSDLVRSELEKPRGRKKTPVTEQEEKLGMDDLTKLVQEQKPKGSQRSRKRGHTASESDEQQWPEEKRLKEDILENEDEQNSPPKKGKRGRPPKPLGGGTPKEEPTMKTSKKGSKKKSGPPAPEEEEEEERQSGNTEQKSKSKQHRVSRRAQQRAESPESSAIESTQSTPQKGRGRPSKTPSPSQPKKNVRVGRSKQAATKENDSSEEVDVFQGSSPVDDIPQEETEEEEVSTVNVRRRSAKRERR
Sequence of UniProt O15305 (O15305 whole entry, looked up): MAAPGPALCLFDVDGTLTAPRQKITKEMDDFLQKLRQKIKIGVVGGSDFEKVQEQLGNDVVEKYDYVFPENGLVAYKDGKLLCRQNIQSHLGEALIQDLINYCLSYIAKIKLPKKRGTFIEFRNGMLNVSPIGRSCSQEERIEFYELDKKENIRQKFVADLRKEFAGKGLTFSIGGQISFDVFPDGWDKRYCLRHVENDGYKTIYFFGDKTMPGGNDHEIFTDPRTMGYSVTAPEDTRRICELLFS
Sequence of UniProt Q6EEV4 (Q6EEV4 whole entry, looked up): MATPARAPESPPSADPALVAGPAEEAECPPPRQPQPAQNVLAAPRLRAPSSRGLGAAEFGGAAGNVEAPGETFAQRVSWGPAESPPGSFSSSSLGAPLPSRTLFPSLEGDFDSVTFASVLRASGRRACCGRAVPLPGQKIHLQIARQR

| Target | log2 fold change [1] | log2 fold change [2] | log2 fold change [3] | log2 fold change [4] | log2 fold change (entinostat) | log2 fold change (vorinostat) | log2 fold change (citarinostat) | log2 fold change (silmitasertib) | log2 fold change [5] | log2 fold change [6] |
| --- | --- | --- | --- | --- | --- | --- | --- | --- | --- | --- |
| PLD3 (UniProt Q8IV08) | 0.008 | -0.005 | -0.177 | -0.051 | 0.009 | 0.022 | 0.034 | 0.006 | 0.024 | 0.067 |
| PUM1 isoform 3 (UniProt Q14671) | 0 | -0.032 | -0.082 | -0.015 | 0.034 | 0.108 | -0.008 | 0.01 | -0.028 | -0.007 |
| PKM (UniProt P14618) | 0.01 | -0.029 | 0.011 | -0.025 | -0.013 | -0.009 | 0.016 | -0.016 | -0.032 | -0.02 |
| PHKG2 (UniProt P15735) | 0.417 (active) | 0.088 | -0.064 | -0.035 | -0.007 | 0 | 0.122 | 0.052 | 0.023 | -0.045 |
| PMVK (UniProt Q15126) | -0.04 | -0.001 | -0.114 | 0.29 | -0.08 | -0.134 |  | 0.065 | 0.048 |  |
| PIK3C3 (UniProt Q8NEB9) | 0.068 | 0.117 | -0.018 | -0.015 | -0.03 | -0.038 | -0.038 | 0.051 | 0.078 | -0.041 |
| PCK2 (UniProt Q16822) | 0 | 0 | -0.029 | -0.013 | 0.005 | 0.004 | 0.013 | -0.025 | -0.148 | -0.032 |
| POLR2A (UniProt P24928) | -0.057 | 0.121 | -0.049 | -0.094 | 0.049 | -0.067 | -0.062 | 0.086 | 0.059 | -0.05 |
| PIR (UniProt O00625) | -0.047 | -0.053 | -0.195 | -0.024 | -0.022 | -0.625 (active) | -0.014 | -0.038 | -0.012 | 0.253 (active) |
| PRKD2 isoform 3 (UniProt Q9BZL6) | -0.515 (active) | -0.217 | -0.074 | 0 | 0.331 | 0.186 |  | 0.047 | -0.014 |  |
| PSMA3 (UniProt P25788) | 0.03 | 0.022 | 0.071 | 0.058 | -0.027 | -0.029 | 0.005 | -0.002 | 0.102 | -0.056 |
| PNPLA2 (UniProt Q96AD5) | -0.075 | -0.01 | -0.05 | -0.004 | 0.078 | 0.192 | 0.087 | 0.065 | 0.012 | -0.138 |
| POLR2M (UniProt Q6EEV4) | 0.027 | -0.09 | -0.065 | -0.056 | -0.148 |  | 0.029 | 0.03 | -0.122 | -0.009 |
| PDCD6 (UniProt O75340) | -0.066 | -0.08 | 0.117 | -0.106 | 0.081 | 0.028 | 0.064 | -0.022 | -0.096 | -0.024 |
| QKI (UniProt Q96PU8) | -0.057 | -0.137 | -0.086 | -0.084 | 0.006 | 0.06 | 0.026 | -0.012 | -0.071 | 0.064 |
| PSMD5 (UniProt Q16401) | -0.001 | 0.009 | -0.094 | -0.009 | 0.01 | 0.008 | 0.033 | 0.038 | -0.032 | -0.009 |
| PBX2 (UniProt P40425) | 0.089 | -0.016 | -0.203 | -0.065 | 0.058 | 0.196 |  | 0.003 | -0.168 |  |
| PHKA1 (UniProt P46020) | 0.03 | 0.046 | -0.202 |  | -0.005 | 0.013 | 0.128 | 0.004 | 0.027 | -0.068 |
| PRPF4B (UniProt Q13523) | -0.057 | -0.075 | -0.022 | -0.065 | -0.008 | 0.025 | 0.033 | 0.01 | 0.055 | -0.328 (active) |
| PTP4A2 (UniProt Q12974) | -0.161 | -0.286 | 0.079 | -0.023 | 0.011 |  | 0.016 | 0.052 | -0.168 | -0.045 |
| PDIK1L (UniProt Q8N165) | 0.566 (active) | -0.025 | -0.075 | -0.225 | -0.094 |  | 0.016 | 0.035 | 0.019 | -0.162 |
| PDS5B (UniProt Q9NTI5) | -0.07 | -0.12 | -0.043 | -0.167 | -0.036 | -0.043 | 0.046 | 0.027 | -0.08 | 0.03 |
| PMM2 (UniProt O15305) | 0.022 | 0.01 | 0.016 | -0.024 | -0.004 | 0.007 | 0.024 | -0.001 | -0.05 | -0.02 |
| PRKCA (UniProt P17252) | -0.085 | -0.134 | -0.181 | -0.029 | 0.057 | 0.117 | 0.028 | -0.045 | -0.205 | -0.091 |
